EP2 antag: blocks the human prostaglandin E2 receptor EP2 | C6 glioma cells expressing human EP2, cAMP TR-FRET; cells stimulated with saturating PGE2 | actives 0.52% (n = 260,000) | P43116 | inhibition, % at 25 µM;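 active = percent inhibition above 40 after rounding to a whole number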;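 also: rat C6 glioma host cells with rolipram phosphodiesterase inhibitor present; the protocol text gives 20 µM as final concentration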
Target sequence (P43116 whole entry, looked up): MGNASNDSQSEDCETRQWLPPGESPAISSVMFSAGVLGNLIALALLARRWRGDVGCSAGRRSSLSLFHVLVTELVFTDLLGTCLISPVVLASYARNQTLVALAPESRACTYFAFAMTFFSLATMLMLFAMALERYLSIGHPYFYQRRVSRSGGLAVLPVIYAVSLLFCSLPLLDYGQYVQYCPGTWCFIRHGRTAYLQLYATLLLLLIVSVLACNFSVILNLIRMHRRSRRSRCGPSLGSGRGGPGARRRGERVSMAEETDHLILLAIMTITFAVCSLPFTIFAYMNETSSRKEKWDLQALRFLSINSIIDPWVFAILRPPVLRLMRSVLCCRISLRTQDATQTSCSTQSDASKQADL
Insulin prom inh: TRM-6 insulin promoter activity inhibition. TRM-6 cells (human fetal islet line), insulin promoter-eGFP reporter, imaging; reporter expression induced with tamoxifen. actives 0.9% (n = 130,000). inhibition, % at 2 µM;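 active = inhibition above the mean plus 3 SD, with well images judged a real hit on visual review, cut at about 60% in these data, passing the limit was not always enough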
S1P4 antagonist: antagonists of human S1P4 receptor | S1P4-expressing cells, antagonist mode, reporter read-out | inhibition, % at 4.98 µM | actives 0.26% (n = 220,000) | O95977 | AID 1510; in the data active = inhibition above about 29%;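 also: 0% = wells stimulated with agonist and 100% = vehicle wells without agonist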
S1P4 agonist: activates the human S1P4 receptor | O95977 | S1P4-expressing cell line, agonist reporter assay | activation, % at 4.98 µM | actives 0.35% (n = 220,000) | AID 1509; in the data active = activation above about 11%;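 also: 0% = DMSO vehicle and 100% = reference agonist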
S1P3 antag: antagonists of human S1P3 receptor | Q99500 | CHO S1P3 NFAT-BLA reporter, FRET fluorescence, antagonist mode | inhibition, % at 4.98 µM | AID 485 | actives 0.27% (n = 170,000);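 active = inhibition above the plate cutoff, the mean inhibition of test wells on that plate plus 3 SD, cut at about 28% in these data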;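 also: cells challenged with S1P at its EC80 of 0.8 µM; blue over green emission ratio from cleaved BLA substrate after 4 h stimulation; 0% = S1P-stimulated wells and 100% = unstimulated DMSO-only wells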
EP2 mod: modulators of human EP2 prostaglandin E2 receptor; induction, % at 25 µM; AID 940; EP2-expressing cells, cAMP HTRF FRET, PGE2 co-stimulation; P43116; actives 0.83% (n = 260,000);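 active = compounds whose cAMP rise, as percent of the full-agonist control response, exceeds 60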;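 also: rat C6 glioma line stably carrying human EP2 under a CMV promoter; the protocol text gives 20 µM as final concentration; 100% = response of wells given 1 µM PGE2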
Active calls of the source: *; . = no result shown; ! = not active in a repeat. A selection: hits, their analogues and other compounds. The true share with any hit is near 2.4%.

SMILES	EP2 antag	Insulin prom inh	S1P4 antagonist	S1P4 agonist	S1P3 antag	EP2 mod
CCCCC1C(=O)CC[C@H]2[C@@H]1CC(=O)[C@@H]2C/C=C\CCCC(=O)O (stereo partly specified)	14	52	-17	1	-4	80*
CCCN1C(=O)/C(=C/c2ccncc2)SC1=S	16	7	3	0	-7	-41
CCc1c(C)sc2nc(C(C)C)n3c(=O)n(CC(=O)NC(C)C)nc3c12	.	.	.	.	.	32
CCC(c1nnnn1C(C)(C)C)N(CCc1ccccc1C)Cc1cc2cc(C)ccc2[nH]c1=O (stereo unspecified)	16	.	.	.	.	65*
Cn1c(=O)c2c(nc(NCC3CCCO3)n2Cc2ccccc2)n(C)c1=O (stereo unspecified)	12	81*	-11	1	.	13
COc1cccc(-c2cc(C(F)(F)F)nc(NCc3ccco3)n2)c1	7	-9	-16	1	.	28
CCN1CCN(C(c2ccccc2F)c2nnnn2C2CCCCC2)CC1 (stereo unspecified)	7	.	.	.	.	-2
CCc1nc(SCC(=O)c2ccc3c(c2)OCCO3)c2ccccc2n1	14	41	-14	-1	.	-50
CSc1nc(-c2ccccc2)nn1S(=O)(=O)c1ccccc1	4	31	-6	-1	.	48
COc1cc(OC)c(-c2nc(-c3ccccc3)no2)cc1OC	8	.	.	.	.	20
Cc1nc(=S)c2ccccc2[nH]1	12	12	-9	-2	.	5
Fc1ccc(-c2cc3nc4c(c(N5CCOCC5)n3n2)CCCC4)cc1	8	-29	4	1	25	74*!
CCOC(=O)CSc1nnc(CNC(=O)c2ccc(S(=O)(=O)N3CCOCC3)cc2)n1C	9	.	-4	0	-10	15
O=C1c2ccccc2-n2c1nc1ccccc1c2=O	54*	.	2	1	3	-25
CC(C)OC(=O)C1C2C=CC3(CN(C4CCCC4)C(=O)C13)O2 (stereo unspecified)	9	.	.	.	.	4
Cc1sc(NC(=O)c2ccccc2)c(C(=O)c2ccccc2)c1C	11	12	-10	1	7	65*
c1ccc(Cn2nnc3c(N4CCc5ccccc5C4)ncnc32)cc1	7	82*	-14	1	-5	9
Cc1cc(C)n(C(=O)c2ccc(NC(=O)C3CC3)cc2)n1	14	.	-8	-2	93*	-33
COC(=O)c1c(NC(=O)CSc2nnc3c(C)cc4ccccc4n23)sc(C(C)=O)c1C	9	.	.	.	.	2
CC(C(=O)Nc1ccccc1-c1ccccc1)N1CCN(C(=O)c2ccccc2)CC1 (stereo unspecified)	9	.	14	0	-20	1
Cc1nc([N+](=O)[O-])c(Br)n1CC(=O)c1ccc(Cl)cc1	6	69*	-18	0	.	23
O=C(NCc1cccnc1)NC1(c2ccccc2)CC1	5	.	-18	1	77*	5
O=C(Nc1nnc(-c2ccco2)s1)c1ccccc1	46*	.	-19	0	-3	32
Cc1cc(-c2cncnc2C2CCCN(CC(=O)Nc3nccs3)C2)on1 (stereo unspecified)	.	.	.	.	.	-16
COc1ccccc1OCCN(C)C(=O)c1c(-c2ccncc2)noc1C	16	.	.	.	.	-24
SMILES	EP2 antag	Insulin prom inh	S1P4 antagonist	S1P4 agonist	S1P3 antag	EP2 mod
CCOc1ccc(-c2csc3ncn(CC(=O)OC(C)C)c(=O)c23)cc1	12	.	.	.	.	-4
Nc1[nH]c(=S)[nH]c(=O)c1N=Nc1c(Br)cc(S(N)(=O)=O)cc1Br	51*	.	.	.	.	3
CC(=O)c1cccc(Nc2nc(-c3cccc([N+](=O)[O-])c3)cs2)c1	4	-25	-1	-5	.	11
Cc1noc(C)c1CCC(=O)Nc1ccc(-c2cn3c4c(nnc3n2)CCCC4)cc1	6	.	.	.	.	-21
COC(=O)c1ccc(C)c(NS(=O)(=O)c2ccc(OC)cc2)c1	.	100*	5	2	.	5
C=CCc1cccc2cc(C(=O)Nc3cccc(C(=O)O)c3)c(=O)oc12	5	.	-13	0	-1	100*
O=C(CCCSc1ccccc1)Nc1nc(-c2ccco2)c(-c2ccco2)s1	8	76*	0	0	-8	-47
CC1=NC(=O)C(N=O)N1c1ccccc1 (stereo unspecified)	51*	.	.	.	.	-89
CCOC(=O)c1c(C)cc(C)n2c1nc1ccccc12	6	75*	4	-1	.	2
CCOc1ccc2[nH]c(=O)c(CN(CCc3ccccc3)Cc3nnnn3C3CCCCC3)cc2c1	2	.	.	.	.	62*
COc1ccc(Nc2c3c(nc4c(-c5ccccc5)c(C)nn24)CCC3)cc1	8	91*	-12	1	5	18
OC[C@@H]1O[C@H](n2cnc3c(/C=C(\O)c4ccccc4)ncnc32)[C@H](O)[C@H]1O	45*	.	.	.	.	7
COc1ccc(CN(C2CCCC2)S(=O)(=O)c2ccc(-n3cnnn3)cc2)cc1	9	83*	-1	0	.	4
O=C(Nc1ccccc1O)c1c(O)c2c([nH]c1=O)CCCC2	64*!	.	6	0	-4	-135
CC(C)(Oc1ccc(-c2ccco2)cc1)C(=O)O	13	9	-17	-1	.	23
Cc1ccc2c(c1)C(=NC1CCCCC1)c1cc3ccccc3nc1-2	8	91*	-6	3	-3	37
COc1ccc(C)cc1N(CC(=O)NCc1ccc2c(c1)OCO2)S(C)(=O)=O	8	.	.	.	.	19
CCn1nc(NS(=O)(=O)c2ccc3c(c2)NC(=O)C(C)O3)cc1C (stereo unspecified)	2	.	.	.	.	-35
CCOC(=O)CSc1nc2cc3c(cc2cc1C)OCO3	7	50	-18	1	2	58
O=C(CSc1ncccn1)NN=C1CCCCCC1	7	67*	-9	0	-4	36
Cc1cc(C)cc(-n2c(SCC(N)=O)nnc2-c2cccnc2)c1	7	.	.	.	.	-8
CC[C@@]1(O)C(=O)OCc2c1cc1n(c2=O)Cc2cc3c(CN(C)C)c(O)ccc3nc2-1	58*!	.	.	.	.	22
O=C(NC(=S)Nc1ccc(N2CCOCC2)cc1)c1cncc(Br)c1	7	67*	-10	1	-10	-17
COc1ccc(CNc2nc3ccccc3n2C)c(OC)c1	6	.	-14	1	7	-21
COc1ccc2cc(C#N)c(N3CCN(S(=O)(=O)c4ccccc4F)CC3)nc2c1	5	.	.	.	.	-34
SMILES	EP2 antag	Insulin prom inh	S1P4 antagonist	S1P4 agonist	S1P3 antag	EP2 mod
Cc1cc(S(=O)(=O)N(Cc2cccs2)C2CCCC2)ccc1-n1cnnn1	13	.	.	.	.	16
Cn1c(=O)c2[nH]c(C3CCCC3)nc2n(C)c1=O	13	.	.	.	.	13
FC(F)(F)c1ccc2c(c1)nc1n2CCCC1	10	73*	-14	1	-58	-9
Cn1c(=O)c([N+](=O)[O-])c(Cl)c2ccccc21	95*	.	11	3	5	-33
Nc1nnc(CCS(=O)(=O)c2cc(Cl)ccc2Cl)s1	15	.	-16	1	77*	-17
COc1ccc(C(=O)N2N=C(C)CC2(O)C2CCCCC2)cc1 (stereo unspecified)	5	.	.	.	.	53

Source: PubChem BioAssay (several laboratories)
